Measurements from article PMC3218832.

target: T1, C-Rel subunit;p52 subunit (Homo sapiens;Homo sapiens, UniProt Q04864;Q00653 1-285;4-332); assay: protein binding microarray; high values mean tight binding; conditions: dsDNA, one strand shown
T1 sequence 1: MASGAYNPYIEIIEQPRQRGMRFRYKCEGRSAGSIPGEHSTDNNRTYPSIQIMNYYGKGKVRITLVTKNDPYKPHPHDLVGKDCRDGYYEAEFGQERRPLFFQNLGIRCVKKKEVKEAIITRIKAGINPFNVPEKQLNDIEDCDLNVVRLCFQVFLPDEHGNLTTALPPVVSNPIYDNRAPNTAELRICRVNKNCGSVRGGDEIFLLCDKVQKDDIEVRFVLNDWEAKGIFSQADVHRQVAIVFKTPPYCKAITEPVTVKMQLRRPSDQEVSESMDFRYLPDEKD
T1 sequence 2: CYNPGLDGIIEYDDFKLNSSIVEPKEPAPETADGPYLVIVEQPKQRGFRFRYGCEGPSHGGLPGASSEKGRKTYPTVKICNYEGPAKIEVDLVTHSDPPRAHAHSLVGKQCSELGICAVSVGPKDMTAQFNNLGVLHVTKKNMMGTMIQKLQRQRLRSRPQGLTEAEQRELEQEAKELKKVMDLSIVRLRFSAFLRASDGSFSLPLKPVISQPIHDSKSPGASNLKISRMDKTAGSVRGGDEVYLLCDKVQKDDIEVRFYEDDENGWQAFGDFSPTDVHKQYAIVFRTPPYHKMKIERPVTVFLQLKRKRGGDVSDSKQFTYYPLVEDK

Row | Sequence | binding signal [z-score]
1 | CGGGTTATCCC | 0.791
2 | CAAGGGGTCCT | -0.486
3 | AGAAGGCCCCT | 0.0154
4 | GGGGTCGCCCC | 1.5
5 | CGAATTCTCCT | -0.63
6 | AAGGGAATCCC | 1.92
7 | AAAAGGATCCT | -0.998
8 | GAAGAGCCCCT | 0.429
9 | AAGGACGCCCT | -0.928
10 | CGGATAATCCT | -0.765
11 | CAGAGACCCCC | 0.174
12 | CAGAACCTCCT | -0.853
13 | AAGAGGCCCCT | -0.287
14 | CAAGGAGCCCC | -0.176
15 | AGAAGGGTCCC | -0.315
16 | AAAGAATTCCC | 1.12
17 | AAAAATCCCCT | 3.19
18 | AAATATCTCCC | -0.0762
19 | CAATTTATCCT | -0.673

Row | Sequence | binding signal [z-score]
20 | GGATGCGTCCT | -0.907
21 | CAAATAATCCT | -0.674
22 | AGGGATCTCCC | 1.36
23 | CAATTATCCCC | 0.884
24 | AAATACACCCC | 0.187
25 | AGGAAGCCCCC | 1.7
26 | GAAGGAACCCT | -0.694
27 | AGAAACTTCCC | 0.741
28 | CGGTACATCCC | 0.879
29 | GAAATCGCCCC | 0.389
30 | AGATTATCCCT | 0.0511
31 | GAATTAGTCCT | -0.848
32 | AAAAGAATCCC | 0.359
33 | CGAGGCACCCT | -1.01
34 | CAGAATTCCCC | 2.61
35 | AAGATGCCCCC | 0.633
36 | GAGAACTCCCC | 0.92
37 | GGGTACTCCCC | 2.17
38 | GAAAGAATCCT | -0.804
